# AmpC inh detg = qHTS Inhibitors of AmpC Beta-Lactamase (assay with detergent). P00811. AmpC hydrolysis of nitrocefin, absorbance 480 nm, 0.01% Triton. Potency, µM (titrated, usually from 114 µM), usual class: inhibitors. hit rate 0.041% among 370,000. AID 485294, 2010; also: nearly all actives have a fitted effect of over 25% in size
# Target sequence (P00811 whole entry, looked up): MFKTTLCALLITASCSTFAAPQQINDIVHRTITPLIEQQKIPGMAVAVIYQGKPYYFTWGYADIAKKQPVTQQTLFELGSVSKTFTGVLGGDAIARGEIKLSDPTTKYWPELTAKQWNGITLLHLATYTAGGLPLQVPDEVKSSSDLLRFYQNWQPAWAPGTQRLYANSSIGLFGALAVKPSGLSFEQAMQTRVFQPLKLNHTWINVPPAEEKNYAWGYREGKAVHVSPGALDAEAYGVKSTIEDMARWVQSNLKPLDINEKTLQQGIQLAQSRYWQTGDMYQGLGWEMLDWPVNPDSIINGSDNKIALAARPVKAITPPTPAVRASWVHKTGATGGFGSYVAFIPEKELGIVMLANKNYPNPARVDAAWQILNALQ
#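 20 mM phosphate pH 7.0 + 0.01% (detergent screen) or 0.0001% Triton X-100; 5.3 nM AmpC reagent; cpd preinc 15 min RT; nitrocefin (800 uM stock) to start; A480 q20 s × 4 min; Activity was normalised to no-enzyme and no-compound control wells.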
# AMA1-RON2 inh = qHTS for Inhibitors of AMA1-RON; Towards Development of Antimalarial Drug Lead: Primary Screen; Potency, µM (series often up to 58.2 µM), usual class: inhibitors; AlphaScreen AMA1-biotinylated RON2 peptide binding; hit rate 0.2% among 360,000; AID 720542, 2013; Plasmodium falciparum AMA1 (3D7) - RON2 peptide interaction; also: nearly all actives have a fitted effect of over 45% in size
#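 AMA1 (3D7) with his tag at 25 nM final met compounds first, then biotinylated RON2 peptide at 25 nM; detection used donor plus acceptor beads, 10 µg/mL apiece, read by AlphaScreen after 30 min at room temperature.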
# RE007 growth inh = qHTS Assay for Inhibitors of the HIV-1 protein Vpr; S. pombe RE007 Vpr strain, BacTiter-Glo ATP luminescence, 24 h; hit rate 0.21% among 360,000; Potency, µM (titrated, usually from 92.2 µM), usual class: inhibitors; AID 651644, 2012; active = well fitted falling curve with a large enough effect; inconclusive = small, poorly fitted or top-dose-only effect; inactive = no such curve, though single readings can be large or run the other way; also: nearly all actives have a fitted effect of over 50% in size
#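 Fission yeast RE007 carrying one integrated HIV-1 vpr copy, seeded at OD 0.01 in PMG+AL medium with 23 nL pinned compound. Grown 24 h at 30 degrees; viability read by BacTiter-Glo luminescence after 5 min.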
# Sm TGR block = qHTS Assay for the Inhibitors of Schistosoma Mansoni Peroxiredoxins. hit rate 3% among 360,000. Potency, µM (doses to about 114 µM), most hits filed as inhibitors. AID 485364, 2010. Schistosoma mansoni thioredoxin glutathione reductase (TGR), Q962Y6. purified TGR, DTNB reduction, TNB absorbance 405 nm; also: nearly all actives have a fitted effect of over 60% in size
#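 TGR 20 nM + NADPH 100 uM (dispensed conc.), cpd preinc 15 min RT; start with NADPH (500 uM addition) then DTNB (15 mM addition). Kinetic TNB absorbance, 405 nm filter. Four-parameter Hill fit across titration.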
# AmpC no deterg = qHTS Inhibitors of AmpC Beta-Lactamase (assay without detergent) | AmpC nitrocefin hydrolysis, absorbance 480 nm, 0.0001% Triton | AID 485341, 2010 | Potency, µM (doses to about 57.1 µM), most hits filed as inhibitors | P00811 | hit rate 0.52% among 330,000; also: nearly all actives have a fitted effect of over 20% in size
#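 20 mM phosphate pH 7.0 + 0.01% (detergent screen) or 0.0001% Triton X-100; 5.3 nM AmpC reagent; cpd preinc 15 min RT; nitrocefin (800 uM stock) to start; A480 q20 s × 4 min; Activity was normalised to no-enzyme and no-compound control wells.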
# A number is an active result; i = inactive; ? = inconclusive; nt = no result given; [ ] = another dose, or the depositor's remark. Sampled rows, rich in hits. Any-hit rate of the full collection: about 3.2%. Unless noted, calls follow the shape of the dose curve; as a rule, active = well fitted curve in the direction sought with a large enough effect; inconclusive = small, poorly fitted or top-dose-only effect, or another doubt; inactive = no such curve, though single readings can be large; an effect the other way counts as inactive or inconclusive.
SMILES,AmpC inh detg,AMA1-RON2 inh,RE007 growth inh,Sm TGR block,AmpC no deterg
Nc1c(C(=O)NCCN2CCOCC2)c2nc3ccccc3nc2n1Cc1ccco1,?,i,i,?,i
COc1cccc(C(NC(C)=O)c2ccc3cccnc3c2O)c1 (stereo not given),i,i,i,i,i
CN1C(=O)NC(=O)/C(=C/c2ccc([N+](=O)[O-])o2)C1=O,i,?,i,5.01µM,i
N#CC(C#N)=Cc1ccc(O)c(O)c1,?,i,i[18.4 µM],1.41µM,i
Nc1c(N2CCCC2)cc(Cl)c2nonc12,?,i,i,56µM,i
Cc1ccc2occ(CN3CCN(Cc4ccccc4)CC3)c(=O)c2c1,i,nt,nt,i,i
CN(C(=O)CSc1nncn2c1cc1occc12)c1ccccc1,i,nt,nt,i,nt
CCOC(=O)/C(C#N)=C/C1=C(N2CCOCC2)C(C)(C)OCC1,i,i,i,28µM,i
COc1ccccc1NC(=O)Nc1ccc2c(c1)CCC2,i,i,i,i,10µM
Cc1ccc(/C=C2/C(=O)NC(=O)N(C)C2=O)cc1,i,i,i,i,i
COc1cc(NC(=O)CCc2c(C)nn(-c3ccc4nncn4n3)c2C)cc(OC)c1OC,i,nt,nt,i,nt
CCOC(=O)C(N)CSC1CC(=O)N(c2ccc(OCC)cc2)C1=O (stereo not given),?,i,?,45µM,i
Cc1c(NC(=O)C(C)(C)Oc2ccc(Cl)cc2)cccc1-c1nc2ncccc2o1,i,nt,nt,i,nt
CN(c1ccccc1)c1ccc(/C=N/N2CCOCC2)cc1,i,11µM,i,i,i
Cc1ccc2nc(NC(=O)Cn3cc4c(n3)CCCCC4)sc2c1,?,i,i,i,2.8µM
Cn1c(=O)c2cc(S(=O)(=O)NC(Cc3ccccc3)C(=O)Nc3ccc(F)cc3)ccc2n(C)c1=O (stereo not given),i,nt,nt,i,nt
COCCCN(C(=O)c1cc(-c2ccco2)nc2ccccc12)c1c(N)n(Cc2ccccc2)c(=O)[nH]c1=O,i,?,i,15.8µM,i
CC(CCc1ccccc1)NS(=O)(=O)c1ccccc1 (stereo not given),i,i,i,i,i
Cc1ccc(S(=O)(=O)NNC(=S)NCC2CCCO2)cc1 (stereo not given),i,i,i,13µM,i
O=[N+]([O-])/C(C(Cl)=C(Cl)Cl)=C(\Nc1ccc(F)cc1)n1cncn1,i,nt,nt,8.9µM,i
Nc1c(N2CCOCC2)cc(Cl)c2nonc12,i,i,i,i,i
COc1ccc(NC2=CC(c3ccc(OC)c(OC)c3)N(c3ccc(OC)cc3)C2=O)cc1 (stereo not given),?,?,nt,i,i
COC(=O)c1c(C)oc2ccc(N(C(C)=O)S(=O)(=O)c3ccccc3)cc12,i,i,i,i,i
C=CCOc1ccc(C(=O)Nc2ccccc2C(=O)NCc2cccnc2)cc1,i,i,i,40µM,i
Cc1ccccc1CCNC(=O)c1cc2ccccn2n1,i,nt,nt,i,nt
SMILES,AmpC inh detg,AMA1-RON2 inh,RE007 growth inh,Sm TGR block,AmpC no deterg
CC(=O)c1sc(NC(=O)CCS(=O)(=O)c2ccc(C)cc2)nc1C,?,i,i,35µM,i
CCc1ccc(NC(=O)CC2C(=O)N(c3ccc(Cl)cc3)C(=O)N2Cc2ccco2)cc1 (stereo not given),i,nt,nt,i,nt
CCC1=NN2C(=N)/C(=C\c3cccn3-c3ccc(Cl)cc3)C(=O)N=C2S1,?,i,i,i,0.89µM
COc1ccc(NC(=O)CC2C(=O)N(c3cccc(OC)c3)C(=O)N2Cc2cccnc2)cc1 (stereo not given),i,nt,nt,i,nt
CCN1C(=O)/C(=C\c2ccc(-c3ccc([N+](=O)[O-])cc3OC)o2)SC1=Nc1cccc(C(=O)O)c1,i,i,i,35µM,i
CCSc1ccc2c(c1)N(CCCN1CCN(C)CC1)c1ccccc1S2,i,?,i[18.4 µM],i,i
Cc1ccc(S(=O)(=O)/N=C(/Nc2ccc([N+](=O)[O-])cc2)c2ccccc2)cc1,i,i,i,i,i
CCc1ccccc1NC(=O)CCS(=O)(=O)c1cccc2nonc12,i,nt,nt,i,nt
O=C(CSc1nnc(COc2ccccc2F)n1-c1ccccc1)NCc1ccco1,i,i,i,40µM,i
CN(CCOc1ccc(Cl)cc1)C(=O)c1cc(-c2ccco2)nc2ccccc12,?,i,i,11µM,i
COc1ccc(Nc2ncnc3nc[nH]c23)cc1OC,?,i,i,i,13µM
S=c1nc(-c2ccccc2)n(CCCn2ccnc2)c2c1CCCC2,?,i,i,45µM,i
COC(=O)c1ccc(NC(=O)C(=O)NCCc2csc3nc(-c4ccccc4F)nn23)cc1,i,nt,nt,i,nt
CCOC(=O)C1CCN(Cc2ccc(O)c3ncccc23)CC1,i,9.5µM,i,2.8µM,i
Cc1ccccc1CNC(=O)Cn1ncn2nc(-c3cccs3)cc2c1=O,i,nt,nt,i,nt
Cc1nnc(NC(=O)CSc2nnc(-c3ccco3)n2C(C)C)s1,i,i,i,i,i
NS(=O)(=O)c1ccc(NC2=CC(c3ccc([N+](=O)[O-])cc3)N(c3ccc(S(N)(=O)=O)cc3)C2=O)cc1 (stereo not given),i,i,i,17.8µM,i
CCN(CC)C(=O)Cn1cc(C(=O)C(=O)NCc2ccco2)c2ccccc21,i,i,i,40µM,i
CC(C)N1CCC2(CC1)N=C(c1ccc3c(c1)OCO3)CC(c1cc(Cl)ccc1O)N2 (stereo not given),i,i,?,?,18µM
CCN(CC)CCCNC(=O)c1ccc(-c2nc(CN3CCc4ccccc43)c(C)o2)cc1,i,nt,nt,i,nt
COc1cccc(NC(=O)N2CCN3CCCCC3C2)c1 (stereo not given),i,nt,nt,i,nt
CCOCCCNC(=O)Cn1cc2c(n1)CCCCC2,?,i,i,i,45µM
O=C(O)C[C@@H]1C(=O)O[C@@H]2C(COC(=O)c3cc(O)c(O)c(O)c3)O[C@@H](OC(=O)c3cc(O)c(O)c(O)c3)[C@@H](OC(=O)c3cc(O)c(O)c4c3[C@H]1[C@H](O)C(=O)O4)[C@H]2OC(=O)c1cc(O)c(O)c(O)c1 (stereo not given in full),i,nt,nt,16µM,i
CC(C)CC(=O)NC(=S)Nc1ccccc1F,i,i,i,?,nt
CC(=O)c1ccc(NC(=S)NCc2cccnc2)cc1,i,i,i,40µM,i[2.29 µM]
COc1cccc(C(=O)Nc2ccc(-c3nc4ccccc4o3)c(O)c2)c1,i,i,i,i,4µM

# Assay outcomes from PubChem.
